This is an account of results in PubChem BioAssay (EPA / NIEHS).

A word on the AC50: it is the concentration at which the activity in the assay is half-maximal.

Calls of active or inactive are those of the source. Rule for the calls: active = hit-call score of the fitted dose curve at least 0.9, where 1 is the maximum; inactive = score below 0.9.

A short description of assay [1]: ATG_CRE_CIS: Attagene CIS-FACTORIAL HepG2 Assay for human cAMP Responsive Element (CRE) binding protein 3 (AID 2282926). The following applies: HepG2 CRE cis-reporter, Attagene multiplexed mRNA; actives raise or lower the signal. An outline of the steps:
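Human liver HepG2, transient MRTU transfection, 24 h compound exposure. Total RNA → oligo(dT) RT → PCR → 6-FAM primer extension → HpaI cut → CE. Activity called both directions vs DMSO.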

The target of assay [2] is CCAAT/enhancer-binding protein beta (Homo sapiens) (UniProt P17676). As to the kind of experiment: ATG_C_EBP_CIS: Attagene CIS-FACTORIAL HepG2 Assay for human CCAAT/Enhancer Binding Protein (C/EBP) beta (AID 2282927). The following applies: HepG2 Attagene cis-factorial transcription factor reporter; actives raise or lower the signal. An outline of the steps:
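Following a 24 h incubation with test chemical, transfected HepG2 cells yielded RNA whose reporter transcripts were quantified by RT-PCR and fluorescent capillary electrophoresis, with DMSO serving as baseline for bidirectional fitting.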

A short description of assay [3]: ATG_CMV_CIS: Attagene CIS-FACTORIAL HepG2 Assay for human CMV (Internal Marker) (AID 2282928).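 Note: endpoint acts as a background internal control marker rather than a target.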 The settings on record: HepG2 CMV promoter reporter, transcription factor profiling; actives raise or lower the signal. An outline of the steps:
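Endogenous transcription factor activity read in HepG2 via transfected cis-promoter reporter units. After 24 h dosing, reporter mRNA measured by RT-PCR/capillary electrophoresis; gain or loss of signal fit relative to DMSO.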

The nature of assay [4]: ATG_DR4_LXR_CIS: Attagene CIS-FACTORIAL HepG2 Assay for human Liver X Receptor (LXR), DR4 submotif (AID 2282929). The settings on record: HepG2 Attagene DR4 cis-reporter, mRNA transcription; actives raise or lower the signal. An outline of the steps:
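HepG2 cells transiently transfected with cis-promoter-driven multiplexed reporter units (DR4 element) were dosed for 24 h. Reporter mRNA was quantified by RT-PCR, fluorescent primer extension, HpaI digestion and capillary electrophoresis; bidirectional fitting versus DMSO baseline.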

Assay [5] addresses Aryl hydrocarbon receptor (Homo sapiens) (UniProt P35869). Kind of assay: ATG_Ahr_CIS: Attagene CIS-FACTORIAL HepG2 Assay for human Aryl Hydrocarbon Receptor (Ahr) (AID 2282930). The following applies: HepG2 AhR cis-factorial reporter transcription; actives raise or lower the signal. An outline of the steps:
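Values derive from bidirectional fitting against DMSO negative control. Underlying signal: cis-element reporter mRNA in transiently transfected HepG2, harvested 24 h post-dose and measured by RT-PCR plus capillary electrophoresis.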

The nature of assay [6]: ATG_AP_1_CIS: Attagene CIS-FACTORIAL HepG2 Assay for human Activator Protein 1 (AP-1) (AID 2282931). The settings on record: HepG2 Attagene cis-factorial AP-1 reporter mRNA; actives raise or lower the signal. In a few lines:
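HepG2 cells transiently transfected with cis-element-driven multiplex reporter units; 24 h compound exposure. Reporter mRNA quantified by RT-PCR, FAM-labelled fragments resolved by capillary electrophoresis; bidirectional fit versus DMSO baseline.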

Assay [7] is described as follows: ATG_AP_2_CIS: Attagene CIS-FACTORIAL HepG2 Assay for human Activator Protein 2 (AP-2) (AID 2282932). The following applies: HepG2 AP-2 cis-reporter, Attagene transcription factor profiling; actives raise or lower the signal. An outline of the steps:
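HepG2 cells were transiently transfected with multiple cis-promoter reporter transcription units and dosed for 24 h. Reporter mRNA was measured by RT-PCR with capillary electrophoresis fluorescence; bidirectional fits relative to DMSO baseline.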

Assay [8] can be described thus: ATG_BRE_CIS: Attagene CIS-FACTORIAL HepG2 Assay for human Bone Morphogenetic Protein (BMP) Response Element (BRE) (AID 2282933). The following applies: HepG2 BMP response element reporter, Attagene transcription factor profiling; actives raise or lower the signal. An outline of the steps: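 After a 24 h chemical treatment, transiently transfected HepG2 cells were lysed for RNA; reporter transcripts were quantified by fluorescent RT-PCR and capillary electrophoresis, normalised to DMSO.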

The target in assay [9] is Retinoic acid receptor alpha (Homo sapiens) (UniProt P10276). Kind of assay: ATG_DR5_RAR_CIS: Attagene CIS-FACTORIAL HepG2 Assay for human Retinoic Acid Receptor Alpha (RARE), DR5 submotif (AID 2282934). The settings on record: HepG2 Attagene cis-factorial RARE DR5 reporter, mRNA; actives raise or lower the signal. In a few lines: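 Endpoint fitted in both directions relative to DMSO as negative control. It reflects DR5 cis-element reporter mRNA induction in transiently transfected HepG2 cells, measured 24 h after dosing through RT-PCR and fluorescent capillary electrophoresis.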

Assay [10] deals with Transcription factor E2F1 (Homo sapiens) (UniProt Q01094). Kind of assay: ATG_E2F_CIS: Attagene CIS-FACTORIAL HepG2 Assay for human E2F Transcription Factor 1 (AID 2282935). The settings on record: HepG2 Attagene cis-reporter, E2F reporter RNA transcripts; actives raise or lower the signal. An outline of the steps: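 HepG2 cells transiently transfected with multiplexed cis-element reporter units, dosed for 24 h. Reporter mRNA measured by RT-PCR, 6-FAM primer-extension labeling, HpaI digestion and capillary electrophoresis; bidirectional fit versus DMSO baseline.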
Sequence of Transcription factor E2F1 (Homo sapiens) (Q01094 whole entry, looked up): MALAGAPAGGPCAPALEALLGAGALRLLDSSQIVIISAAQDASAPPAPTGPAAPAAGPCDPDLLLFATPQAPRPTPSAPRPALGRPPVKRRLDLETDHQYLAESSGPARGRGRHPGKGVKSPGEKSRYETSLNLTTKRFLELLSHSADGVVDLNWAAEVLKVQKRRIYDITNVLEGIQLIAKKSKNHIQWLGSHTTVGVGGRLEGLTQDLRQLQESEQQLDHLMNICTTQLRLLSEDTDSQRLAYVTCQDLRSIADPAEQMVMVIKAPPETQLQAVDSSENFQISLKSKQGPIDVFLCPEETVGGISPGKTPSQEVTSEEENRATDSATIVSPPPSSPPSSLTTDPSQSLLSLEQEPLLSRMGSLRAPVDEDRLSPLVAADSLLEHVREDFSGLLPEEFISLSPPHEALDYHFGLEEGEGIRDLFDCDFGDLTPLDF

Sequence of CCAAT/enhancer-binding protein beta (Homo sapiens) (P17676 whole entry, looked up): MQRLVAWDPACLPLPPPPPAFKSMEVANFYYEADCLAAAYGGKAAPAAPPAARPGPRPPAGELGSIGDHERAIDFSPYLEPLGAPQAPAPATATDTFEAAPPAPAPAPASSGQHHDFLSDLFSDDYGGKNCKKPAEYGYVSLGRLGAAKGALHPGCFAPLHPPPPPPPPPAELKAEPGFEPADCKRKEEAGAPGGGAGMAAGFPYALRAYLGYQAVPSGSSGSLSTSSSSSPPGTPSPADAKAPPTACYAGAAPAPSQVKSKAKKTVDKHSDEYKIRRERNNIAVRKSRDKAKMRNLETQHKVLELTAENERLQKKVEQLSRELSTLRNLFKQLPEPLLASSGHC
Sequence of Retinoic acid receptor alpha (Homo sapiens) (P10276 whole entry, looked up): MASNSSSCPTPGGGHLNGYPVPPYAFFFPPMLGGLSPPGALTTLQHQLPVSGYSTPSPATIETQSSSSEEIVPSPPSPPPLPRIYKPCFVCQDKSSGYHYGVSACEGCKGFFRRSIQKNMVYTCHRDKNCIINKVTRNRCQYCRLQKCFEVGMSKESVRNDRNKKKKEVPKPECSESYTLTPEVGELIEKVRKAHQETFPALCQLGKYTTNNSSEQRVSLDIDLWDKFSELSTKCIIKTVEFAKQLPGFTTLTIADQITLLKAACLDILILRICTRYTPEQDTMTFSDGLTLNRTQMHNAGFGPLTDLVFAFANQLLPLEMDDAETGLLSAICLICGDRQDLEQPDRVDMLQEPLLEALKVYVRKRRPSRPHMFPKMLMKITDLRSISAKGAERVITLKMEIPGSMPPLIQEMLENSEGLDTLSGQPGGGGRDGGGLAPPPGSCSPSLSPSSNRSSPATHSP
Sequence of Aryl hydrocarbon receptor (Homo sapiens) (P35869 whole entry, looked up): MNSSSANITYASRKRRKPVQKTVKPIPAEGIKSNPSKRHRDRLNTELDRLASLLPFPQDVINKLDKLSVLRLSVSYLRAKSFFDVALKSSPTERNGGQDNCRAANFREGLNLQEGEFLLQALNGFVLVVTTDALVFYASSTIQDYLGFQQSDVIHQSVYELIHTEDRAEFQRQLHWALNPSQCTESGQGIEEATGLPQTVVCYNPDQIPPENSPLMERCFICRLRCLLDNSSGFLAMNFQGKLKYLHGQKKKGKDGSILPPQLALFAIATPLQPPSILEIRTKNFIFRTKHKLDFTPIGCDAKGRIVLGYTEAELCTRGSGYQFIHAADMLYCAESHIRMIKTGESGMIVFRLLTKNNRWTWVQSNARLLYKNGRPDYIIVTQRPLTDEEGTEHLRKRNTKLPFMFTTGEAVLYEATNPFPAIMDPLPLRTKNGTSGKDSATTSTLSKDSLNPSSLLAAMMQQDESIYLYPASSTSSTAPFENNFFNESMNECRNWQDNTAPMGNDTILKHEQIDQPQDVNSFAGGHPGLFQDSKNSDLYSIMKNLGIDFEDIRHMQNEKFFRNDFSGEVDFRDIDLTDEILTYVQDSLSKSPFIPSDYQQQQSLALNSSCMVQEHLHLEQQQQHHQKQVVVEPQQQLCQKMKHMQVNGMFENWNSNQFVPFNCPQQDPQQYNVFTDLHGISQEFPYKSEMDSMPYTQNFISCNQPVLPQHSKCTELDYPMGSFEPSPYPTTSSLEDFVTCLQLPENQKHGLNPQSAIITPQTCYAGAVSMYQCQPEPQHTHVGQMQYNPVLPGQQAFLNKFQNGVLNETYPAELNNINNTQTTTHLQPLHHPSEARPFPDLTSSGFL

Turning to `O=C(O)CCCCCCCCC(=O)O`, the compound was classed as inactive in assay [1], in assay [2], in assay [3], in assay [4], in assay [5] and in assay [6]. Moreover, the compound was called inactive in assay [7], in assay [8], in [9] and in assay [10].

Turning to `Nc1ccccc1[N+](=O)[O-]`, the call in [1], in [2], in assay [3], in assay [4], in assay [5] and in [6] was inactive. In addition, the compound was classed as inactive in [7], in assay [8], in assay [9] and in assay [10].

Consider `CC(C)C[C@H](NC(=O)OCC1c2ccccc2-c2ccccc21)C(=O)O`, for which the result in assay [1], in assay [2], in assay [3], in [4], in assay [5] and in assay [6] was inactive. In addition, the outcome in [7], in assay [8], in assay [9] and in [10] was inactive.

Consider `O=C(O)c1ccc(O)cc1`, for which the compound was classed as inactive in [1], in assay [2], in [3], in [4], in assay [5] and in assay [6]. Also, the result in assay [7], in [8], in assay [9] and in assay [10] was inactive.

On to `C=CC(C)C#N` (stereo not given), for which the call in [1], in assay [2], in assay [3], in assay [4], in assay [5] and in assay [6] was inactive. The outcome in [7], in [8], in assay [9] and in [10] was inactive.

For the compound `COc1ccc(N=Nc2cc(C)c(N=Nc3ccc(S(=O)(=O)O)cc3)cc2OC)cc1`, the half-maximal activity concentration (AC50) is 19.8 µM (active) in assay [1], 42.9 µM (active) in assay [2], 74.3 µM (active) in assay [4] and 4.25 µM (active) in [5]. Moreover, the outcome in assay [3], in assay [6], in assay [7], in assay [8], in assay [9] and in assay [10] was inactive.

For `CC(=O)O[C@H]1C[C@@H]2CC[C@@]1(C)C2(C)C`, the outcome in [1], in [2], in [3], in assay [4], in assay [5] and in assay [6] was inactive. Besides, the call in [7], in [8], in assay [9] and in assay [10] was inactive.

Consider `CS(=O)(=O)c1ccc(C2=C(c3ccccc3)C(=O)OC2)cc1`, for which the compound was called inactive in assay [1], in assay [2], in assay [3], in assay [4], in [6] and in assay [7]. Besides, the result in [8], in assay [9] and in [10] was inactive. For the same compound, the AC50 in [5] is 0.0408 µM (active).

On to `OC[C@H]1O[C@@H]2O[C@H]3[C@H](O)[C@@H](O)[C@@H](O[C@H]4[C@H](O)[C@@H](O)[C@@H](O[C@H]5[C@H](O)[C@@H](O)[C@@H](O[C@H]6[C@H](O)[C@@H](O)[C@@H](O[C@H]7[C@H](O)[C@@H](O)[C@@H](O[C@H]8[C@H](O)[C@@H](O)[C@@H](O[C@H]9[C@H](O)[C@@H](O)[C@@H](O[C@H]1[C@H](O)[C@H]2O)O[C@@H]9CO)O[C@@H]8CO)O[C@@H]7CO)O[C@@H]6CO)O[C@@H]5CO)O[C@@H]4CO)O[C@@H]3CO`, for which the compound was called inactive in assay [1], in [2], in assay [3], in [4], in assay [5] and in [6]. Also, the compound was classed as inactive in assay [7], in [8], in assay [9] and in [10].

On to `O=C(Nc1ccc2c(O)c(N=Nc3ccc(N=Nc4ccc(S(=O)(=O)O)cc4)cc3)c(S(=O)(=O)O)cc2c1)c1ccccc1`, for which the compound was classed as inactive in [1], in [2], in [3], in assay [4], in assay [5] and in assay [6]. Further, the compound was called inactive in [7], in assay [9] and in assay [10]. Further, the AC50 in assay [8] is 66.8 µM (active).

For the compound `CC(C)(CO)[C@@H](O)C(=O)NCCC(=O)O`, the compound was classed as inactive in assay [1], in [2], in [3], in assay [4], in assay [5] and in assay [6]. The outcome in assay [7], in assay [8], in [9] and in assay [10] was inactive.

For the compound `C=COCCOCCOC=C`, the compound was classed as inactive in assay [1], in [2], in assay [3], in assay [4], in [5] and in assay [6]. For the same compound, the compound was classed as inactive in [7], in assay [8], in assay [9] and in assay [10].

Consider `Cc1ccc(C)o1`, for which the call in assay [1], in assay [2], in [3], in assay [4], in assay [5] and in assay [6] was inactive. Further, the call in [7], in assay [8], in [9] and in [10] was inactive.

In the case of `CN(C)c1cccc(O)c1`, the call in [1], in assay [2], in [3], in assay [4], in assay [6] and in [7] was inactive. The call in assay [8], in assay [9] and in assay [10] was inactive. Further, the AC50 in assay [5] was 7.57 µM (active).

As for `C=CC(=O)OCCCC`, the call in assay [1], in [2], in assay [3], in [4], in assay [5] and in assay [6] was inactive. Moreover, the compound was called inactive in assay [7], in assay [8], in assay [9] and in assay [10].

For the compound `C=Cc1ccc(C)cc1`, the outcome in assay [1], in [2], in [3], in assay [4], in assay [5] and in assay [6] was inactive. Moreover, the result in assay [7], in assay [8], in assay [9] and in assay [10] was inactive.

Regarding `CCN(CCC#N)c1ccc(N=Nc2ccc([N+](=O)[O-])cc2)cc1`, the compound was classed as inactive in assay [1], in assay [2], in assay [3], in assay [4], in assay [5] and in assay [6]. The outcome in assay [7], in assay [8], in assay [9] and in assay [10] was inactive.

Consider `COC(=O)c1cccnc1`, for which the result in assay [1], in [2], in assay [3], in [4], in assay [5] and in [6] was inactive. Further, the compound was classed as inactive in assay [7], in [8], in assay [9] and in [10].

Take `CCOC(=O)CCc1ccccc1`: the compound was called inactive in assay [1], in assay [2], in assay [3], in [4], in assay [5] and in [6]. For the same compound, the compound was classed as inactive in assay [7], in assay [8], in [9] and in assay [10].

Turning to `CC(O)C1CCCCC1` (stereo not given), the result in assay [1], in assay [2], in assay [3], in [4], in assay [5] and in assay [6] was inactive. The call in assay [7], in assay [8], in assay [9] and in [10] was inactive.

For the compound `C[C@H]1O[C@@H](O[C@H]2[C@@H](O)C[C@H](O[C@H]3[C@@H](O)C[C@H](O[C@H]4CC[C@@]5(C)[C@H](CC[C@@H]6[C@@H]5C[C@@H](O)[C@]5(C)[C@@H](C7=CC(=O)OC7)CC[C@]65O)C4)O[C@@H]3C)O[C@@H]2C)C[C@H](O)[C@@H]1O`, the AC50 in assay [1] is 0.0776 µM (active); in assay [2] it was 0.0593 µM (active); in [3], 2.56 µM (active); in [4] it was 0.11 µM (active); in assay [7] it was 0.0857 µM (active). The call in assay [5], in assay [6], in assay [8], in [9] and in [10] was inactive.

In the case of `C[C@H](CCC(=O)NCC(=O)O)[C@H]1CC[C@H]2[C@@H]3[C@H](O)C[C@@H]4C[C@H](O)CC[C@]4(C)[C@H]3C[C@H](O)[C@]12C`, the outcome in [1], in assay [2], in assay [3], in assay [4], in [5] and in [6] was inactive. For the same compound, the compound was called inactive in [7], in [8], in assay [9] and in [10].
